Screening data from PubChem.
Sampled rows, rich in hits. Any-hit rate of the full collection: about 3%.
Rv3671c protease: inhibits the M. tuberculosis serine protease Rv3671c | P9WHR9 | inhibition, % at 5.96 µM | hit rate 0.048% among 320,000 | AID 2606; in the data active = inhibition above about 38%;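 note: extracellular domain of Rv3671c used as enzyme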
FadD28 binding: M. tuberculosis FadD28 bisubstrate binding inhibition; FadD28 bisubstrate probe binding, fluorescence polarization; inhibition, % at 12.5 µM; hit rate 0.22% among 360,000; AID 588549; in the data active = inhibition above about 8.5%, passing the limit was not always enough
BioA inh: BioA (M. tuberculosis) enzyme inhibition | purified M. tuberculosis BioA enzyme, plate reader | inhibition, % at 9.99 µM | hit rate 0.096% among 360,000; in the data active = inhibition above about 40%
Mtb FBA inh: inhibitors of M. tuberculosis fructose-bisphosphate aldolase | P9WQA3 | purified M. tuberculosis FBA, fluorescence read-out | hit rate 2.3% among 360,000 | AID 588726 | inhibition, % at 1 µM
Target sequence (P9WQA3 whole entry, looked up): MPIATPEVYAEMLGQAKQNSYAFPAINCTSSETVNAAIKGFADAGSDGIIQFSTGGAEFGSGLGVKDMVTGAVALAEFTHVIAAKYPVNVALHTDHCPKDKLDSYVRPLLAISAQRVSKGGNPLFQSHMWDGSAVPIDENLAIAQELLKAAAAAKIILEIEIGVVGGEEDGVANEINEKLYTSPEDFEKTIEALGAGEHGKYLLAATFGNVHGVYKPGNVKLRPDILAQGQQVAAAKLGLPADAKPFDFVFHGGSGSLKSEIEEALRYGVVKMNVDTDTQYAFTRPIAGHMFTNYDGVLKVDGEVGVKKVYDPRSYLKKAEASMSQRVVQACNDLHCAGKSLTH
GDH-TPI counter-1: inhibits GDH-TPI coupling enzymes, artifact for Mtb FBA screen; GDH-TPI coupled enzyme counterscreen, NADH absorbance; inhibition, % at 4.8 µM; hit rate 1.2% among 360,000; AID 588335; in the data active = inhibition above about 30%
Mtb FBA inh conf: confirmation of M. tuberculosis fructose-bisphosphate aldolase inhibitors | shares compounds with Mtb FBA inh | purified M. tuberculosis FBA, fluorescence read-out | inhibition, % at 1 µM | hit rate 78% among 5,600
GDH-TPI counter-2: counter-screen for M. tuberculosis FBA inhibitors: GDH-TPI coupled enzyme inhibition. shares compounds with Mtb FBA inh. GDH-TPI coupled enzyme counterscreen, fluorescence. inhibition, % at 1 µM. hit rate 81% among 5,600. AID 652141; in the data active = inhibition above about 10%
Hits are given with their value; 0 = inactive; ? = inconclusive; - = no result given; + = active, no number. Cut-off read from the data, not from the text of the source, unless noted: active = inhibition above about 27%; inactive = the rest.

SMILES	Rv3671c protease	FadD28 binding	BioA inh	Mtb FBA inh	GDH-TPI counter-1	Mtb FBA inh conf	GDH-TPI counter-2
COCCCNc1oc(/C=C/c2ccccc2)nc1C#N	0	0	0	-	0	-	-
CCCC(C(=O)Nc1ccc(C)c(S(=O)(=O)N2CCOCC2)c1)c1ccccc1 (stereo unspecified)	0	0	0	0	0	-	-
CN(C)CCNC(=O)c1ccc(-c2cnn(C)c2)c2ccoc12	-	0	0	85	0	104	94
Cn1c2ccc(F)cc2c2ncn(CC3CCCO3)c(=O)c21 (stereo unspecified)	0	0	0	27.4	0	175.7	179.5
Cc1ccc(NC(=O)c2cc([N+](=O)[O-])ccc2N2CCOCC2)cc1C	0	?	0	0	0	-	-
OCc1ccccc1-c1cnc2cccnn12	-	0	0	105	0	113	86
CCN(C(=O)COC(=O)CCCN1C(=O)c2cccc3cccc(c23)C1=O)C1CCS(=O)(=O)C1 (stereo unspecified)	0	0	0	33	0	+	+
CCOCCCn1cnc2c3cc(F)ccc3n(C)c2c1=O	0	0	0	31.3	0	162.6	133.2
C[C@@H]1CN([C@@H](C)CO)C(=O)c2cc(NC(=O)Nc3ccc4c(c3)OCO4)ccc2O[C@@H](C)CCCCO[C@H]1CN(C)Cc1ccccc1	-	-	0	-	-	-	-
O=C(CCCN1C(=O)c2cccc3cccc(c23)C1=O)NCc1cccnc1	0	0	0	35	0	+	+
Cc1cc(=O)oc2cc(Nc3ccccc3)ccc12	0	0	0	0	0	-	-
COC(=O)c1ccc(/C=N/NC(=O)C(=O)NCC2CCCO2)cc1 (stereo unspecified)	0	0	-	0	0	-	-
Cc1cc(O)c(CN(C)C)c2c1C(=O)/C(=C/c1ccco1)O2	0	0	-	0	0	-	-
Cc1ccc(C(=O)NNc2c3ccccc3nc3ccccc23)cc1	0	0	0	36	0	97	103
Cn1c2ccc(F)cc2c2ncn(Cc3ccco3)c(=O)c21	0	0	0	31.7	0	97.6	91.3
CCOC(=O)Nc1ccc(Oc2ccccc2)cc1	0	0	0	0	0	-	-
CCS(=O)(=O)Nc1ccc2c(c1)C(=O)N(C)C[C@H](OC)[C@H](C)CN(C(=O)c1ccc3c(c1)OCO3)[C@@H](C)CO2	-	-	0	-	-	-	-
C[C@@H]1CN([C@@H](C)CO)C(=O)c2cccc(NC(=O)c3ccc(-c4nccs4)cc3)c2O[C@H]1CN(C)C(=O)Nc1ccc(C(F)(F)F)cc1	-	-	0	-	-	-	-
CC1=NN(c2ccccc2)C(=O)C1=Cc1ccccc1	-	0	0	0	0	-	-
CSc1ccc(/C=C/C(=O)OCC(=O)NC2CCCC2)cc1	-	0	0	61	41	+	+
CO[C@H]1CN(C)C(=O)c2cc(NC(=O)c3ccccc3)ccc2OC[C@@H](C)N(C)C[C@H]1C	-	-	0	-	-	-	-
O=C(C[C@H]1CC[C@H](NC(=O)Nc2ccc(F)cc2)[C@@H](CO)O1)NCc1ccccn1	-	-	0	-	-	-	-
Oc1ccc(Cl)cc1CNc1cnc2ccccc2c1	0	0	0	34	0	+	170
N#Cc1cc2cc3c(cc2nc1NCCNC(=S)NCCCN1CCOCC1)OCO3	0	0	-	69	0	133	111
Nc1nc2n(n1)C(c1cccs1)CC(c1ccccc1)N2 (stereo unspecified)	0	0	0	69.0	0	100.5	80.8
SMILES	Rv3671c protease	FadD28 binding	BioA inh	Mtb FBA inh	GDH-TPI counter-1	Mtb FBA inh conf	GDH-TPI counter-2
Cc1cc(C)c(C)c(S(=O)(=O)N2CCC(C(=O)NNC(=O)c3ccccc3O)CC2)c1C	0	0	0	38.8	0	133.3	112.6
CCCCn1nc2cc(C(=O)NCc3ccc(OC)cc3)ccc2c1OCC	0	0	0	40	0	94	85
COC1=C/C(=C/c2c(N)n3cc(C)sc3nc2=O)C=CC1=O	0	0	0	0	0	-	-
O=C(Nc1ccccc1F)N1CCCCN2[C@H](CO)[C@H](c3ccc(C4=CCCC4)cc3)[C@@H]2C1	-	-	0	-	-	-	-
COc1ccc(S(=O)(=O)N[C@H]2C=C[C@@H](CC(=O)NCCc3ccccc3)O[C@H]2CO)cc1	-	-	0	-	-	-	-
CC(C)(C)C(=O)Nc1ccc(C(=O)Nc2cccc(Oc3ccc(C(=O)O)c(C(=O)O)c3)c2)cc1	0	0	0	0	0	-	-
CCOC(=O)Cn1cc(/C=C(/C#N)C(=O)NC(C)C)c2ccccc21	0	0	0	0	0	-	-
CCCCNc1c(-c2ccc(Sc3ccc(OC)cc3)cc2)nc2cc(C)ccn12	0	0	0	53	0	54	60
S=c1[nH]nc(-c2c[nH]c3ccccc23)o1	0	0	0	50	0	0	0
N#Cc1nc(-c2ccccc2)oc1N1CCN(C(=O)c2ccco2)CC1	0	0	0	68	0	41	32
COC(=O)CSc1nnc([C@H](Cc2ccccc2)NC(=O)OC(C)(C)C)o1	0	0	0	44	0	67	64
CCc1cc(=O)oc2cc(C)cc(OCC(=O)N3CCC(C(=O)O)(c4ccccc4)CC3)c12	0	0	0	88	0	0	0
Cc1cccc(OC(C)C(=O)NC2CCS(=O)(=O)C2)c1C (stereo unspecified)	0	0	0	88	0	119	83
C[C@H](CO)N1C[C@H](C)[C@H](CN(C)Cc2ccc(C(F)(F)F)cc2)Oc2ccc(NS(=O)(=O)c3ccc(Cl)cc3)cc2CC1=O	-	-	0	-	-	-	-
CC(=O)N1[C@H](CO)[C@@H](c2ccccc2)[C@H]1CN(C(=O)NC(C)C)C1CCCC1	-	-	0	-	-	-	-
CN1CCN(c2ccc(CNC(=O)c3ccc(-c4cnn(C)c4)c4ccoc34)cc2)CC1	-	0	0	0	0	-	-
OCCNc1nc(N2CCN(c3ccccc3)CC2)nc2ccccc12	0	0	0	107.1	0	+	177.2
CCOC(=O)c1ccc(Oc2coc3cc(O)ccc3c2=O)cc1	0	0	-	27.9	0	160.8	122.8
COc1ccc2oc(=O)c(C(=O)N3CCN(C(=O)c4ccco4)CC3)cc2c1	0	0	0	34	0	115	76
Cc1ccc2nc(NCCCO)nc(-c3ccccc3)c2c1	0	0	0	31.5	0	+	+
Cc1c(CC(=O)NCCCC(=O)O)c(=O)oc2cc3occ(-c4ccccc4)c3cc12	0	0	0	0	0	-	-
CC(=O)c1ccc(NC(=O)CCc2c(C)nc3ncnn3c2C)cc1	-	0	0	0	0	-	-
Cc1cc(=O)oc2cc(NC(=O)c3cccc(S(=O)(=O)N(C)C)c3)ccc12	0	0	0	0	0	-	-
O=C(O)c1cc(-c2c[nH]c3ccccc23)nc2cc3ccccc3cc12	0	0	0	55	0	75	75
COc1ccccc1-c1ccc([C@@H]2[C@@H](C#N)N[C@@H]2CO)cc1	-	-	0	-	-	-	-
C[C@H]1CN([C@@H](C)CO)C(=O)Cc2cc(NC(=O)CCN3CCOCC3)ccc2O[C@@H]1CN(C)S(=O)(=O)c1ccc(F)cc1	-	-	0	-	-	-	-
